“And” between values parts separate entries of the source, which are not always exact repeats. Identical values can stand only once. Some compounds were tested as several samples or in several runs, with calls that do not always agree. The source made the active and inactive calls. The calls were made as follows: active = hit-call score of the fitted dose curve at least 0.9, where 1 is the maximum; inactive = score below 0.9.
Tests used:
[1] = APR_HepG2_P-H2AX_72hr: Apredica 72-hour HepG2 Assay for H2AX Phosphorylation (AID 2282916); conditions: imaging, actives raise or lower the signal;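 also: phospho-histone H2A.x immunostain intensity per cell marking DNA damage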
Summary of the method: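 Phospho-H2A.x imaging endpoint in HepG2 after 72 hr compound exposure (0.39–200 uM, duplicate wells). Activity derived by bidirectional curve fitting with DMSO as baseline.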

[2] = APR_HepG2_MitoMembPot_72hr: Apredica 72-hour HepG2 Assay for Mitochondrial Membrane Potential (AID 2282917); conditions: imaging, actives raise or lower the signal
Summary of the method: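 HepG2 cells dosed 72 hr with compound at 0.39–200 uM in duplicate, 0.5% v/v DMSO final. Mitochondria stained with 250 nM MitoTracker Red CMXRos for 30 min before formaldehyde fixation, imaged by high-content fluorescence; bidirectional fit versus DMSO.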

[3] = APR_HepG2_MitoticArrest_72hr: Apredica 72-hour HepG2 Assay for Mitotic Arrest (AID 2282918); conditions: high-content imaging, actives raise or lower the signal
Summary of the method: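 HepG2, 72 hr exposure, 0.39–200 uM in duplicate, 0.5% v/v DMSO final. Formaldehyde-fixed, Triton-permeabilized, anti-phospho-histone H3/FITC plus Hoechst. ArrayScan imaging at 20x; curves fit bidirectionally against DMSO baseline.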

[4] = APR_HepG2_MicrotubuleCSK_72hr: Apredica 72-hour HepG2 Assay for Microtubule CSK Stabilty (AID 2282919); conditions: HepG2 microtubule cytoskeleton, high-content imaging, actives raise or lower the signal
Summary of the method: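 HepG2, 72 hr cmpd exposure, 0.39–200 uM (10 pts, duplicate), 0.5% DMSO. 3.7% formaldehyde fix, 0.5% Triton perm, anti-alpha-tubulin/Cy5 plus Hoechst. HCS fluorescence intensity; bidirectional fit vs DMSO baseline; taxol as positive control.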

[5] = APR_HepG2_P-H2AX_24hr: Apredica 24-hour HepG2 Assay for H2AX Phosphorylation (AID 2282920); conditions: high-content imaging, actives raise or lower the signal
Summary of the method: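 HCS fluorescence imaging of phospho-H2A.x immunostain (with Hoechst 33342 nuclear counterstain) in HepG2 after 24 hr compound exposure; 10 concentrations, 0.39–200 uM, duplicate wells, 0.5% v/v DMSO. Gain or loss of signal fitted relative to DMSO baseline.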

[6] = APR_HepG2_NuclearSize_72hr: Apredica 72-hour HepG2 Assay for Nuclear Size (AID 2282925); conditions: high-content imaging, actives raise or lower the signal
Summary of the method: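 Read-out: nuclear diameter from Hoechst 33342 images (ArrayScan, 20x, six fields/well), via cell-cycle image analysis. HepG2 were dosed 0.39–200 uM for 72 hr in 0.5% DMSO. Bidirectional fit relative to DMSO.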

[7] = ATG_CRE_CIS: Attagene CIS-FACTORIAL HepG2 Assay for human cAMP Responsive Element (CRE) binding protein 3 (AID 2282926); conditions: HepG2 CRE cis-reporter, Attagene multiplexed mRNA; actives raise or lower the signal
Summary of the method: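 Readout: fluorescently labelled reporter transcripts resolved by capillary electrophoresis after RT-PCR, taken 24 h post-dosing in transfected HepG2. Endogenous transcription factor activity drives each cis-element reporter; gain or loss of signal fitted relative to DMSO control.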

[8] = molecular target: CCAAT/enhancer-binding protein beta (Homo sapiens) (UniProt P17676); experiment: ATG_C_EBP_CIS: Attagene CIS-FACTORIAL HepG2 Assay for human CCAAT/Enhancer Binding Protein (C/EBP) beta (AID 2282927); conditions: HepG2 Attagene cis-factorial transcription factor reporter; actives raise or lower the signal
Sequence of CCAAT/enhancer-binding protein beta (Homo sapiens) (P17676 whole entry, looked up): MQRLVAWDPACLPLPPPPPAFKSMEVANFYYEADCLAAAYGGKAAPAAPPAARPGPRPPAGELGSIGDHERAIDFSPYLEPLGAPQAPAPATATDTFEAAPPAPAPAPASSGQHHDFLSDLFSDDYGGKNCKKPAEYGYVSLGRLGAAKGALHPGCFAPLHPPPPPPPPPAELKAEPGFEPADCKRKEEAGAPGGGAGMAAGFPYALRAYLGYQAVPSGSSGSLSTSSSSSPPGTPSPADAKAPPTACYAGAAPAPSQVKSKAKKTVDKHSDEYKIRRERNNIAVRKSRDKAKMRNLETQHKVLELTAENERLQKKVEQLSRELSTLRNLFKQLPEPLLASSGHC
Summary of the method: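 HepG2 transiently transfected with multiplexed reporter units under cis-regulatory promoters reporting endogenous C/EBPb activity. After 24 h exposure, reporter mRNA assayed by RT-PCR, fluorescent labelling, HpaI digestion and capillary electrophoresis; bidirectional fitting versus DMSO.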

[9] = ATG_DR4_LXR_CIS: Attagene CIS-FACTORIAL HepG2 Assay for human Liver X Receptor (LXR), DR4 submotif (AID 2282929); conditions: HepG2 Attagene DR4 cis-reporter, mRNA transcription; AC50: actives raise or lower the signal unless noted; outcome: actives raise or lower the signal unless noted
Summary of the method: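 DR4 cis-reporter in HepG2, 24 h exposure. Detection: RT-PCR, 6-FAM labelling, CE fragment analysis. Endpoint fitted bidirectionally, DMSO = baseline.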

[10] = ATG_AP_1_CIS: Attagene CIS-FACTORIAL HepG2 Assay for human Activator Protein 1 (AP-1) (AID 2282931); conditions: HepG2 Attagene cis-factorial AP-1 reporter mRNA; actives raise or lower the signal
Summary of the method: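 Cis-regulated reporter units transiently expressed in HepG2 report endogenous transcription-factor activity. Signal: reporter mRNA at 24 h, via RT-PCR and fluorescent capillary electrophoresis. Endpoint derived by bidirectional fitting, DMSO as negative control.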

[11] = ATG_AP_2_CIS: Attagene CIS-FACTORIAL HepG2 Assay for human Activator Protein 2 (AP-2) (AID 2282932); conditions: HepG2 AP-2 cis-reporter, Attagene transcription factor profiling; AC50: actives raise or lower the signal unless noted; outcome: actives raise or lower the signal unless noted
Summary of the method: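 Read-out: fluorescent reporter mRNA via RT-PCR and capillary electrophoresis, 24 h post-dose in transiently transfected HepG2. Endogenous factors drive cis-promoter reporters; gain or loss of signal fitted bidirectionally against DMSO.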

[12] = ATG_BRE_CIS: Attagene CIS-FACTORIAL HepG2 Assay for human Bone Morphogenetic Protein (BMP) Response Element (BRE) (AID 2282933); conditions: HepG2 BMP response element reporter, Attagene transcription factor profiling; actives raise or lower the signal
Summary of the method: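 Transient MRTU transfection of human HepG2 liver cells; 24 h compound treatment; total RNA isolated, reverse-transcribed, PCR-amplified, 6-FAM labelled, HpaI-cut, capillary electrophoresis. DMSO = negative control/baseline, bidirectional fit.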

[13] = molecular target: Retinoic acid receptor alpha (Homo sapiens) (UniProt P10276); experiment: ATG_DR5_RAR_CIS: Attagene CIS-FACTORIAL HepG2 Assay for human Retinoic Acid Receptor Alpha (RARE), DR5 submotif (AID 2282934); conditions: HepG2 Attagene cis-factorial RARE DR5 reporter, mRNA; actives raise or lower the signal;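 as to AC50: reporter responds to endogenous RAR alpha beta and gamma in HepG2 not RARA alone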
Sequence of Retinoic acid receptor alpha (Homo sapiens) (P10276 whole entry, looked up): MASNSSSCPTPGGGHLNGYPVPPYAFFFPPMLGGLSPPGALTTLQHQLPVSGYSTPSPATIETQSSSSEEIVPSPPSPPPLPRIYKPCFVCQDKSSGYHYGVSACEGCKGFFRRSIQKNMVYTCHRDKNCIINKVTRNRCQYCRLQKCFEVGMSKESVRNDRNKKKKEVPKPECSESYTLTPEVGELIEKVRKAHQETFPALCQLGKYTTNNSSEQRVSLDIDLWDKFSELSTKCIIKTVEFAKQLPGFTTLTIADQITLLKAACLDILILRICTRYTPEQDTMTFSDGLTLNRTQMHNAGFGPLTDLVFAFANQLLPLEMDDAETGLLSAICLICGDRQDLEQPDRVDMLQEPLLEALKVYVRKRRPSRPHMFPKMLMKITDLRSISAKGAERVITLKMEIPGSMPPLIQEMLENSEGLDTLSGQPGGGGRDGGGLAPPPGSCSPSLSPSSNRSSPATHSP
Summary of the method: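 HepG2 cells transiently transfected with multiplexed reporter units; DR5 cis-element drives reporter through endogenous transcription factors. After 24 h dosing, reporter mRNA quantified by RT-PCR, fluorescent labeling, HpaI digestion and capillary electrophoresis; bidirectional fitting versus DMSO.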

[14] = molecular target: Transcription factor E2F1 (Homo sapiens) (UniProt Q01094); experiment: ATG_E2F_CIS: Attagene CIS-FACTORIAL HepG2 Assay for human E2F Transcription Factor 1 (AID 2282935); conditions: HepG2 Attagene cis-reporter, E2F reporter RNA transcripts; actives raise or lower the signal
Sequence of Transcription factor E2F1 (Homo sapiens) (Q01094 whole entry, looked up): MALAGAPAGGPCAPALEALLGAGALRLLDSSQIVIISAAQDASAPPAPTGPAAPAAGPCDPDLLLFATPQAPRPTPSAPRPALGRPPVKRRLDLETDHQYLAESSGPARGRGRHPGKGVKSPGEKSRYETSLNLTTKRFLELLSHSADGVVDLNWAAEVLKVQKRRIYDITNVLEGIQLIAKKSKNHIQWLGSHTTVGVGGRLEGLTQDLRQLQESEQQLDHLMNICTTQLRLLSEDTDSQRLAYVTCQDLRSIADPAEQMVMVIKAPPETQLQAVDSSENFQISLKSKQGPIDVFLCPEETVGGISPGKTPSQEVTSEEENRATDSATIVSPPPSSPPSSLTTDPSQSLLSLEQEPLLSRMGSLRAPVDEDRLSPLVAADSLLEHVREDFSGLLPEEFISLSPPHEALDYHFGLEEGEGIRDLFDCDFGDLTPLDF
Summary of the method: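 Transient MRTU transfection of HepG2; 24 h compound exposure; RNA → oligo(dT) RT → PCR → FAM label → HpaI cut → CE fluorescence. Gain/loss of signal fit against DMSO.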

[15] = ATG_E_Box_CIS: Attagene CIS-FACTORIAL HepG2 Assay for human Enhancer Box (E-box) (AID 2282936); conditions: HepG2 E-box cis-reporter transcription, actives raise or lower the signal
Summary of the method: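 Transiently transfected HepG2, endogenous TF-driven reporters, 24 h dosing. Readout: RT-PCR plus capillary electrophoresis of fluorescent reporter fragments. Gain or loss of signal fitted bidirectionally against DMSO baseline.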

[16] = ATG_M_61_CIS: Attagene CIS-FACTORIAL HepG2 Assay for M61 Transcription Factor (Internal Marker) (AID 2282937); conditions: HepG2 Attagene CIS-FACTORIAL M61 internal marker reporter; actives raise or lower the signal
Summary of the method: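 Background-control endpoint: HepG2 cells with cis-regulated reporter constructs, 24 h exposure, reporter mRNA detected via fluorescent primer extension and capillary electrophoresis; values from bidirectional fitting with DMSO baseline.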

[17] = APR_HepG2_StressKinase_24hr: Apredica 24-hour HepG2 Assay for Stress Kinase (AID 2282922); conditions: HepG2 stress kinase (phospho-c-Jun) imaging, actives raise or lower the signal
Summary of the method: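 Read-out: phospho-c-Jun immunofluorescence (Cy3 secondary) quantified by high-content imaging at 20x, nuclei defined by Hoechst 33342. Human HepG2 liver cells dosed 24 hr, 0.39–200 uM, DMSO 0.5% v/v; gain or loss of signal fitted relative to DMSO.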

[18] = ATG_CMV_CIS: Attagene CIS-FACTORIAL HepG2 Assay for human CMV (Internal Marker) (AID 2282928); conditions: HepG2 CMV promoter reporter, transcription factor profiling; actives raise or lower the signal;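 also: endpoint acts as a background internal control marker rather than a target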
Summary of the method: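 24 h chemical treatment, HepG2 with transient multi-reporter transfection; RNA → oligo(dT) RT → PCR → 6-FAM extension → HpaI digest → CE fluorescence. Bidirectional fit, DMSO negative control.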

[19] = APR_HepG2_p53Act_72hr: Apredica 72-hour HepG2 Assay for p53 Activation (AID 2282923); conditions: high-content imaging, actives raise or lower the signal;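 also: average cellular p53 protein immunofluorescence intensity in HepG2 cells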
Summary of the method: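 Fixed-cell p53 staining (sheep primary, Cy5 secondary) measured by fluorescence imaging following 72 hr treatment at 0.39–200 uM in 0.5% DMSO; DMSO served as negative control and baseline.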

[20] = molecular target: Aryl hydrocarbon receptor (Homo sapiens) (UniProt P35869); experiment: ATG_Ahr_CIS: Attagene CIS-FACTORIAL HepG2 Assay for human Aryl Hydrocarbon Receptor (Ahr) (AID 2282930); conditions: HepG2 AhR cis-factorial reporter transcription; actives raise or lower the signal
Sequence of Aryl hydrocarbon receptor (Homo sapiens) (P35869 whole entry, looked up): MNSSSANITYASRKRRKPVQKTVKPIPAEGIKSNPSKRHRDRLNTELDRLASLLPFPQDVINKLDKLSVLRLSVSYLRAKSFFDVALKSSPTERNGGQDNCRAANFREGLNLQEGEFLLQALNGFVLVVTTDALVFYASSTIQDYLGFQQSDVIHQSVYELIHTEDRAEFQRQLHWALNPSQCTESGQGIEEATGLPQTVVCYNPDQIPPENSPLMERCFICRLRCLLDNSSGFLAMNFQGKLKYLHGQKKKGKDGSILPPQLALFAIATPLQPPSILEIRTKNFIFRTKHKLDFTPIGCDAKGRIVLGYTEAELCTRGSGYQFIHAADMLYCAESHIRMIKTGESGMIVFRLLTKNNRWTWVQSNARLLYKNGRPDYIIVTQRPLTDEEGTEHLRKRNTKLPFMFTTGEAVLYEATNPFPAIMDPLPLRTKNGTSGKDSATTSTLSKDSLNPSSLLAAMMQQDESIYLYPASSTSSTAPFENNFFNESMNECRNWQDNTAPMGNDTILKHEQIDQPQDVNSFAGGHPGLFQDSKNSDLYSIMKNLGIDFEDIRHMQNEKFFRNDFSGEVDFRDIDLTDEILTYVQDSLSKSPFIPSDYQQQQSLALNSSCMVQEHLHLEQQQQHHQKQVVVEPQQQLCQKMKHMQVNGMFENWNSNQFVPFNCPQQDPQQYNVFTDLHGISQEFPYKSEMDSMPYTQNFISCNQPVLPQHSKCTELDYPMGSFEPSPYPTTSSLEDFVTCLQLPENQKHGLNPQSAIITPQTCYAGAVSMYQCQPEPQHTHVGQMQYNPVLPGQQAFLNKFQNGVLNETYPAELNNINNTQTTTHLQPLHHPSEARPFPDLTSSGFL
Summary of the method: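 HepG2 cells transiently transfected with cis-element-driven multiplexed reporter units; endogenous AhR activity read as reporter mRNA 24 h after dosing, via RT-PCR, 6-FAM labelling, HpaI digestion and capillary electrophoresis. Bidirectional fit relative to DMSO.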

Measured: AC50

O=C1NS(=O)(=O)c2ccccc21
not listed: [17] | [18] | [19] | [20]
inactive: all other assays above

CCCCC=O
not listed: [7] | [13] | [19] | [20]
inactive: all other assays above

N=C(N)c1ccc(OCCCCCOc2ccc(C(=N)N)cc2)cc1
active: [1] 25.1 µM | [3] 21.6 µM | [5] 39.7 µM | [6] 45.5 µM | [18] 0.781 µM | [9] 116 µM | [10] 0.813 µM | [12] 23.3 µM | [15] 137 µM
not listed: [19] | [20]
inactive: all other assays above

O=C(c1ccccc1)c1ccccc1
active: [19] 0.304 µM
not listed: [4] | [6] | [10]
inactive: all other assays above

CCCCCCCCCCCCOS(=O)(=O)O
inactive: [1] | [2] | [3] | [4] | [5] | [17] | [6]

OCC(CO)(CBr)CBr
not listed: [2] | [3] | [4] | [19]
inactive: all other assays above

CCCCCCCCCCCCCCC
not listed: [10] | [19] | [20]
inactive: all other assays above

c1cnc2c(c1)ccc1cccnc12
active: [18] 2.89 µM | [11] 5.84 µM | [15] 5.67 µM and 3.9 µM
inactive: [7] | [8] | [18] | [9] | [20] | [10] | [11] | [12] | [13] | [14] | [16]

CN(C)CCOC(c1ccccc1)c1ccccc1
active: [1] 114 µM | [3] 111 µM | [9] 150 µM | [20] 64 µM | [15] 60.6 µM
not listed: [4] | [6] | [10] | [19]
inactive: all other assays above

O=C(CCCN1CCC(O)(c2ccc(Cl)cc2)CC1)c1ccc(F)cc1
inactive: [8] | [9] | [20] | [11] | [12] | [14] | [16]
active: [1] 33 µM | [2] 51.7 µM | [3] 19.8 µM | [5] 100 µM | [17] 103 µM | [19] 37.3 µM | [7] 52.9 µM | [18] 49.7 µM | [10] 60.1 µM | [15] 22 µM

CCCCC(CC)C(=O)O (stereo not drawn)
not listed: [2] | [3] | [4] | [11] | [13] | [19] | [20]
inactive: all other assays above

CC(C)(C)c1ccc(O)c(O)c1
inactive: [7] | [8] | [18] | [9] | [20] | [11] | [12] | [13] | [14] | [15] | [16]
active: [7] 47.8 µM and 181 µM | [18] 64.9 µM [middle of 4 runs] | [9] 40.8 µM | [20] 20 µM | [12] 47.3 µM

CCCCCCCCCCCC(=O)O
inactive: [7] | [8] | [18] | [9] | [20] | [11] | [12] | [13] | [14] | [15] | [16]
active: [18] 60 µM | [9] 167 µM | [13] 100 µM

COc1ccc(C#N)cc1
not listed: [1] | [2] | [3] | [4] | [5] | [6] | [17] | [19]
inactive: all other assays above

CN(C)c1ccc(C(=C2C=CC(=[N+](C)C)C=C2)c2ccccc2)cc1
inactive: [7] | [8] | [18] | [20] | [10] | [11] | [12] | [14] | [16]
active: [7] 2.56 µM | [9] 2.07 µM and 1.26 µM | [10] 0.472 µM | [11] 2.72 µM | [15] 3.63 µM and 1.85 µM

CCCCc1oc2ccccc2c1C(=O)c1cc(I)c(OCCN(CC)CC)c(I)c1
active: [1] 75.5 µM | [3] 8.51 µM | [5] 51.7 µM | [17] 58.2 µM | [19] 75.5 µM | [8] 95 µM | [18] 20 µM | [9] 18.4 µM | [20] 55.1 µM | [11] 130 µM | [16] 89.1 µM
inactive: [2] | [12] | [14] | [15]
